Laboratory results taken from PubChem BioAssay AID488821 (National Center for Advancing Translational Sciences (NCATS), 2010).
Results filed as inconclusive are left out. Entries that show only a call come without a potency. Activity calls are given as the source filed them. The call rests on the fitted dose curve; in most records, active means well fitted inhibition curve with a large enough effect; inconclusive means small, poorly fitted or top-dose-only effect, or effect the other way; inactive means flat fitted curve, though single readings scatter.

Experiment: Counterscreen Assay for Enhancers of SMN2 Splice Variant Expression: Modulation of SMN1 Expression for Further Probe SAR
Conditions: HEK293 SMN1-luciferase reporter, luminescence, 30-36 h; series mostly up to 46.1 µM
Source text: NIH Chemical Genomics Center [NCGC] NIH Molecular Libraries Probe Production centers Network [MLPCN] MLPCN Grant: R03 MH084179-01 Assay Submitter (PI): Elliot Androphy NCGC Assay Overview: Spinal muscular atrophy (SMA) is caused by insufficient levels of the survival motor neuron protein SMN. The SMN locus on chromosome 5q13 contains two inverted copies of SMN called SMN1 and SMN2 which are 99% identical at the amino acid level. SMN1 is a fully functional protein and SMN2 skips exon 7 90% of the time. Skipping of exon 7 produces non-functional protein product. 10% of the SMN2 protein includes exon 7 and is fully functional. In the SMA disease state, mutations in the SMN1 locus are the cause of the disease state. Because only 10% of SMN2 is of the fully functional form, it is not sufficient to overcome the deficiency produced by the loss of the SMN1 product. A therapy that either increases the amount of SMN2 product made increases the inclusion of exon 7 has been proposed for the treatment of SMA. We have designed an assay to identify small molecules that can increase the amount of functional SMN2 product by appending a luciferase reporter gene after the native SMN2 gene, such that inclusion of exon 7 in the expressed product places the luciferase sequence in frame, thus generating functional luciferase enzyme. As a counterscreen for nonspecific modulators of expression, we have run compounds through a similar assay that measures expression of an SMN1-luciferase chimera.
NCGC Assay Protocol Summary: This screen utilizes a luciferase reporter gene assay, combining the promoter with the major portion of the native SMN1 cDNA (exons 1 -7, intron 8 , exon 8 fused to luciferase) stably expressed in HEK293 cells. Compounds that increase luciferase signal presumably enhance expression of the functional SMN1 splice variant. Passaging media contained DMEM w/ glutamax (+phenol red) 10% FCS, 1x pen/strep, 200 ug/ml hygro, 1x sodium pyruvate. Assay media contained DMEM w/ glutamax (-phenol red) 10% FCS, 1x pen strep, 1x pyruvate Sequence, Parameter, Value, Description (1) Cells, 5 uL, 2000 cells/well, 1536 TC treated White solid bottom plate (2) Time, 10-12 hours, 37C 5% CO2 (3) Compound, 23 nl, MLSMR Library (4) Control Compound, 23 nL, Sodium butyrate st 4.5mM (final) conc (5) Time, 30-36 hours, 37C 5% CO2 (6) Reagent, 3 ul, One Glo (TM) from Promega (7) Time, 5-15 minutes, Room temp (8) Detector, Viewlux: luminescent read, 60 second integration, high speed 2x binning Keywords: Spinal muscular atrophy, SMA, SMN2, high throughput screening, MLSMR, MLPCN, NIH Roadmap, qHTS and NCGC

| Compound | Potency |
| --- | --- |
| O=C(C1CCN(c2nc(-c3ccc(Br)cc3)cs2)CC1)N1CCOCC1 | inactive |
| NC(=O)C1CCN(c2nc(-c3ccc(N)cc3)cs2)CC1 | inactive |
| NC(=O)C1CCN(c2nc(-c3cccc(F)c3)cs2)CC1 | inactive |
| O=C(NCCc1ccccc1)C1CCN(c2nc(-c3ccc(Br)cc3)cs2)CC1 | inactive |
| NC(=O)C1CCN(c2ncc(-c3ccc4c(c3)OCCO4)s2)CC1 | 1.22 µM (active) |
| NC(=O)C1CCN(c2nc(-c3ccccc3[N+](=O)[O-])cs2)CC1 | inactive |
| NC(=O)C1CCN(c2nc(-c3ccc(OC(F)(F)F)cc3)cs2)CC1 | inactive |
| NC(=O)C1CCN(c2nc(-c3cccc(Br)c3)cs2)CC1 | inactive |
| NC1CCN(c2nc(-c3ccc(Br)cc3)cs2)CC1 | 19.4 µM (active) |
| Cc1ccc(-c2ccnc(N3CCC(C(N)=O)CC3)n2)cc1 | 7.72 µM (active) |
| Cc1ccc(-c2nnc(N3CCC(C(N)=O)CC3)s2)cc1 | 6.14 µM (active) |
| CC(C)Oc1cccc(-c2cnc(N3CCC(C(N)=O)CC3)s2)c1 | 4.87 µM (active) |
| NC(=O)C1CCN(c2nccc(-c3ccc(Br)cc3)n2)CC1 | 12.2 µM (active) |
| CN(C)c1cccc(-c2ccnc(N3CCC(C(N)=O)CC3)n2)c1 | inactive |
| NC(=O)C1CCN(c2ncc(-c3cccc(N4CCCCC4)c3)s2)CC1 | inactive |
| NC(=O)C1CCN(c2nnc(-c3ccc(Br)cc3)s2)CC1 | 12.2 µM (active) |
| O=C(NCc1ccccc1)C1CCN(c2nc(-c3ccc(Br)cc3)cs2)CC1 | inactive |
| NC(=O)C1CCN(c2nc(-c3cccc(C(F)(F)F)c3)cs2)CC1 | inactive |
| O=C(Nc1ccccc1)C1CCN(c2ncc(-c3ccc4c(c3)OCCCO4)s2)CC1 | 0.487 µM (active) |
| NC(=O)C1CCN(c2nc(-c3ccc(Oc4ccccc4)cc3)cs2)CC1 | inactive |

| Compound | Potency |
| --- | --- |
| CS(=O)(=O)c1ccc(-c2csc(N3CCC(C(N)=O)CC3)n2)cc1 | inactive |
| NC(=O)C1CCN(c2nc(-c3ccc4c(c3)OCCCO4)cs2)CC1 | 7.72 µM (active) |
| NC(=O)C1CCN(c2ncc(-c3ccc(Cl)cc3)s2)CC1 | 9.72 µM (active) |
| CC(C)Oc1cccc(-c2ccnc(N3CCC(C(N)=O)CC3)n2)c1 | 9.72 µM (active) |
| O=C(c1ccco1)N1CCN(c2nc(-c3ccc(Br)cc3)cs2)CC1 | inactive |
| CC(C)COc1ccc(-c2csc(N3CCC(C(N)=O)CC3)n2)cc1 | inactive |
| NC(=O)C1CCN(c2nnc(-c3ccc4c(c3)OCCCO4)s2)CC1 | 1.54 µM (active) |
| CC(C)(C)OC(=O)NC1CCN(c2nc(-c3ccc(Br)cc3)cs2)CC1 | inactive |
| NC(=O)C1CCN(c2nc(-c3ccccc3Cl)cs2)CC1 | inactive |
| CCOc1ccc(-c2csc(N3CCC(C(N)=O)CC3)n2)cc1 | inactive |
| CN(C)c1ccc(-c2csc(N3CCC(C(N)=O)CC3)n2)cc1 | inactive |
| NC(=O)C1CCN(c2ncc(-c3cccc(N4CCCC4)c3)s2)CC1 | 12.2 µM (active) |
| NC(=O)C1CCN(c2ncc(-c3ccc4c(c3)OC(F)(F)O4)s2)CC1 | 15.4 µM (active) |
| N#Cc1ccc(-c2csc(N3CCC(C(N)=O)CC3)n2)cc1 | inactive |
| NC(=O)C1CCN(c2nc(-c3cccc4ccccc34)cs2)CC1 | inactive |
| NC(=O)C1CCN(c2nc(-c3ccc(OCc4ccccc4)cc3)cs2)CC1 | inactive |
| NC(=O)C1CCN(c2nc(-c3ccc([N+](=O)[O-])cc3)cs2)CC1 | inactive |
| c1c[nH]c(C2CCN(c3ncc(-c4ccc5c(c4)OCCCO5)s3)CC2)n1 | 9.72 µM (active) |
| Brc1ccc(-c2csc(N3CCC(c4nn[nH]n4)CC3)n2)cc1 | inactive |
| N#CC1CCN(c2nc(-c3ccc(Br)cc3)cs2)CC1 | inactive |
